Myeloid diff 2: myeloid differentiation induction; calls only at 10 µM; hit rate 1% among 360,000; AID 624256; ER-HoxA9 myeloid progenitors, lysozyme-GFP differentiation, flow cytometry;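 active = normalized GFP-positive differentiation at or above the plate's own cutoff, the solvent-only control mean plus 3 SD; inconclusive = no clear call, values can overlap the other calls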;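 note: cells exposed to compound for four days before flow analysis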
NadD inh: NadD (S. aureus) enzyme inhibition | purified NadD enzyme, colorimetric absorbance read-out | inhibition, % at 20 µM | hit rate 0.78% among 360,000 | AID 602399; in the data active = inhibition above about 26%
FAS-TE inh: FAS thioesterase (human) inhibition; recombinant FAS-TE, OMFH fluorogenic substrate, fluorescence endpoint; hit rate 0.67% among 360,000; P49327; AID 602261; inhibition, % at 15 µM;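 active = compounds whose normalised, plate-corrected inhibition of enzyme fluorescence in the single-dose primary screen is 50% or more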
CRFBP-R2 block: CRF-BP/CRF-R2 complex antagonism | hit rate 0.59% among 350,000 | HEK293 CRF-R2/CRF-BP, CRF-induced calcium fluorescence | inhibition, % at 11.8 µM;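 active = inhibition of the ligand-induced calcium signal above about 50% at the single tested concentration, limit read from the data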
CendR NRP1 mod: alters CendR peptide binding to human NRP-1; hit rate 0.85% among 360,000; O14786; inhibition, % at 25 µM; FAM-RPARPAR peptide binding to NRP-1, fluorescence polarization;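 active = inhibition or corrected inhibition above about 18%, plus a signal ratio from 0.5 to 1.5, limit read from the data, passing the limit was not always enough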
NadD conf: NadD (S. aureus) inhibition, single concentration confirmation; shares compounds with NadD inh; purified S. aureus NadD, colorimetric enzyme assay; inhibition, % at 20 µM; hit rate 13% among 2,000; in the data active = inhibition mostly above about 42%, no sharp cut-off; inactive = mostly below about 42%
Hits are given with their value; i = inactive; ? = inconclusive; nt = no result given; + = active, no number. A selection: hits, their analogues and other compounds. The true share with any hit is near 3.6%.

SMILES	Myeloid diff 2	NadD inh	FAS-TE inh	CRFBP-R2 block	CendR NRP1 mod	NadD conf
CCOc1ccc2nc(NC(=O)c3cccc(-c4cc5ccccc5oc4=O)c3)sc2c1	i	39	i	i	i	i
CCCCC(CC)Cn1c(N)c(C#N)c2nc3ccccc3nc21 (stereo not given)	i	i	i	i	i	nt
O=C(Nc1ccc(Cl)cc1)[C@@H]1[C@@H]2C(=O)N(c3ccc(Cl)cc3)C(=O)[C@@H]2[C@H]2C=CC=NN21	i	37	i	i	i	i
CCCCOC(=O)c1c(C)oc2ccc(NS(=O)(=O)c3ccc4c5c(cccc35)C(=O)N4)cc12	i	32	i	i	i	i
COc1ccccc1C=NN=C(NN=Cc1ccccc1OC)NN=Cc1ccccc1OC	i	35	i	i	i	i
CCOC(=O)c1ccccc1NC(=O)c1ccc2c(SCC(=O)O)c3c(nc2c1)CCCC3	i	30	i	i	i	62
COc1ccc(Cn2c(-c3ccccc3C)nc3c(c(=O)c4ccccc4n3C)c2=O)cc1	i	i	i	i	i	nt
COc1ccc(C(=Cc2cc(OC)c(OC)cc2[N+](=O)[O-])C(=O)O)cc1	i	i	i	i	i	nt
COc1ccc(COc2cc(-c3cccc(OC)c3)nc3ccc(NC(=O)c4ccc(C)cc4)cc23)cc1	?	40	i	i	i	i
Cc1sc(NC(=S)NC(=O)c2ccccc2)c(C#N)c1C	i	i	i	i	i	nt
O=C(O)CSc1c2c(nc3cc(C(=O)Nc4cccc(C(F)(F)F)c4)ccc13)CCC2	i	34	i	i	i	i
Nc1nnc(SCC(=O)Nc2sc3c(c2C(=O)c2ccccc2)CCCC3)s1	i	i	i	i	i	nt
CC1CCc2c(sc3nc(CN4CCOCC4)nc(N4CCc5ccccc5C4)c23)C1 (stereo not given)	i	36.8	i	i	i	i
Cc1ccc(N2CC(C(=O)Nc3nnc(SCC(=O)Nc4cc(C)on4)s3)CC2=O)cc1 (stereo not given)	i	39	i	i	i	i
CCCCC(CC)C(=O)Nc1cc(C(=O)NCc2ccc(C)cc2)ccc1N1CCC2(CC1)CC(c1ccccc1)=NO2 (stereo not given)	i	32.8	i	i	i	i
O=C(CCC(NC(=O)OCc1ccccc1)C(=O)O)OCc1ccccc1 (stereo not given)	i	i	i	i	i	nt
Nc1nnc(-c2ccco2)s1	i	i	i	i	i	nt
Oc1ccccc1C=Nc1cccc2ccccc12	i	i	i	i	i	nt
CCn1c2ccccc2c2c3ncc4cccn4c3ccc21	+	39.4	i	i	i	i
O=C(CCCn1c(=S)[nH]c2cc3c(cc2c1=O)OCO3)N1CCN(c2ccc(Cl)cc2)CC1	i	35	i	i	i	i
CSc1nc2[nH]c(=O)n(O)c(=O)c2n1Cc1ccccc1	i	i	i	i	i	nt
COc1ccc(/C=C2\CCn3c2nc2ccccc2c3=O)cc1OC	i	i	i	i	i	nt
Cc1n[nH]c(C)c1S(=O)(=O)N1CCCC(C(=O)O)C1 (stereo not given)	i	i	i	i	i	nt
CC(=O)N1CCN(c2ccc(NC(=O)c3ccccc3Cl)cc2)CC1	i	i	i	i	i	nt
CCN(CC)C(=O)C1=C(C)N(CCC2=CCCCC2)C(=O)C(CC(=O)NCc2ccco2)C1 (stereo not given)	i	i	i	i	i	nt
O=C(O)c1ccccc1NS(=O)(=O)c1ccc(NN=Cc2cccc(Cl)c2)c([N+](=O)[O-])c1	i	31.0	i	i	i	i
C[N+]1(C)CC2=Cc3ccccc3CC2C1 (stereo not given)	i	i	i	i	i	nt
COc1ccc(CC(N)c2csc(NC(=O)c3cc(C(C)(C)C)oc3C)n2)cc1 (stereo not given)	i	33	i	nt	i	i
Cc1cc2nc(-c3ccc(SCC(=O)Nc4ccc5c(c4)OCCO5)nc3)[nH]c2cc1C	i	29.7	i	i	i	i
